Experimental findings from PubChem BioAssay are described below.

Active and inactive are the calls of the source. Unless noted, no rule for the calls is given here.

Test [1] in a line: resazurin metabolic signal in HepG2 cells – cell-based, resazurin fluorescence, 24 h, PK04 Diversity Set, profiling panel (AID 1172). The following applies: HepG2 viability, higher = more signal.
Test [2] in a line: budding yeast growth changes without added modifier – OD600, strain BY4716, 24 h, basal condition, primary screen (AID 1173). Conditions: S. cerevisiae BY4716 growth, OD600, 24 h; higher = more signal, called active from +8 up or from −8 down.
Test [3] in a line: viability profiling in MM1S myeloma cells – cell-based, resazurin fluorescence, basal, 24 h, PK04 Diversity Set, profiling panel (AID 1174). Conditions: higher = more signal, called active from +8 up or from −8 down.
For test [4], the target named is Dihydroorotate dehydrogenase (quinone), mitochondrial (Plasmodium falciparum (isolate 3D7)) (UniProt Q08210). The test can be described thus: inhibition of P. falciparum DHODH – biochemical, C-terminal His tag, absorbance 600 nm, primary screen (AID 1175).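 Also: recombinant parasite enzyme with a five histidine tag at its C terminus.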 The following applies: PfDHODH enzyme, DCIP absorbance 600 nm; higher = more signal, called active from +8 up or from −8 down.

Test [5] in a line: inhibition of PAO1 biofilm formation – strain PAO1, LB-PBS medium, absorbance 600 nm, primary screen (AID 1176). Conditions: P. aeruginosa PAO1 growth/biofilm, A600, 12 h; higher = more signal.
Test [6] can be described thus: growth modulation of vineyard yeast isolate – strain RM11-1a, OD600, basal, 24 h, primary screen (AID 1177).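 Also: cultures grown under basal conditions with no added stressor.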 Conditions: S. cerevisiae RM11-1a growth, OD600, 24 h; higher = more signal, called active from +8 up or from −8 down.
Test [7] is described as follows: growth of efflux-deficient E. coli DRC39 – strain DRC39, OD650, 24 h, E. coli filamentation inducers, primary screen (AID 1178).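 Also: growth measured as culture turbidity by optical density at 650 nm.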 The following applies: E. coli DRC39 acrAB, higher = more signal, called active from +8 up or from −8 down.
Test [8] can be described thus: growth of efflux-deficient E. coli DRC39 – strain DRC39, OD650, 48 h, E. coli filamentation inducers, primary screen (AID 1179).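 Also: screen aims at cell division blockers that make cells filament.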 Conditions: E. coli DRC39 delta-acrAB growth, higher = more signal, called active from +8 up or from −8 down.
Test [9] can be described thus: viability profiling in RPMI8226 myeloma cells – cell-based, resazurin fluorescence, basal, 24 h, PK04 Diversity Set, profiling panel (AID 1180).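 Also: RPMI8826 multiple myeloma cell line at 5000 cells per well.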 Conditions: higher = more signal.
The target in test [10] is E3 ubiquitin-protein ligase XIAP (Homo sapiens) (UniProt P98170). The test can be described thus: small molecules binding XIAP protein – biophysical, small-molecule microarray, fluorescence 635 nm, primary screen (AID 1181).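 Also: score merges 667 nm emission and signal to noise over triplicate slides.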 Conditions: higher = more signal.
For test [11], the system named is XIP peptide (Xip251-270) binding. The test can be described thus: XIP fragment 251-270 binding compounds – biochemical, small-molecule microarray, fluorescence 635/667 nm, 0.1 µg/mL protein, primary screen (AID 1182). The following applies: fluorescent protein binding, 635 nm, higher = more signal, called active from +8 up or from −8 down.
Test [12] has as its system XIP peptide (Xip251-270). Description: compounds binding XIP fragment 251-270 – biochemical, small-molecule microarray, fluorescence 635/667 nm, 0.5 µg/mL protein, primary screen (AID 1183). The following applies: fluorescence 635 nm, higher = more signal.
The nature of test [13]: blood-stage malaria parasite viability loss – strain 3D7, DAPI fluorescence, 100 nL, primary screen (AID 1184).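 Also: parasites grown inside human red blood cells in medium with human serum.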 The following applies: P. falciparum 3D7 growth, 3 d, higher = more signal.
The target in test [14] is Homeobox protein Hox-A13 (Mus musculus) (UniProt Q62424). The test can be described thus: disruptors of Hoxa13 oligonucleotide interaction – biochemical, fluorescence polarization, labeled oligonucleotide, primary screen (AID 1185). The following applies: Hoxa13:DNA binding, 15 min, higher = more signal, called active from +8 up or from −8 down.
Test [15] can be described thus: blockers of DNA damage checkpoint Chk1 activation – imaging, HeLa, hydroxyurea, phospho-Chk1 antibody, percent positive cells, primary screen (AID 1186). The following applies: hydroxyurea-induced phospho-Chk1 immunofluorescence imaging, higher = more signal.
Test [16] can be described thus: blockers of DNA damage checkpoint Chk1 activation – imaging, HeLa, hydroxyurea, phospho-Chk1 nuclear intensity, primary screen (AID 1187). The following applies: hydroxyurea-induced phospho-Chk1 immunofluorescence imaging, higher = more signal.

E3 ubiquitin-protein ligase XIAP (Homo sapiens), sequence (P98170 whole entry, looked up, the tested form may be a part): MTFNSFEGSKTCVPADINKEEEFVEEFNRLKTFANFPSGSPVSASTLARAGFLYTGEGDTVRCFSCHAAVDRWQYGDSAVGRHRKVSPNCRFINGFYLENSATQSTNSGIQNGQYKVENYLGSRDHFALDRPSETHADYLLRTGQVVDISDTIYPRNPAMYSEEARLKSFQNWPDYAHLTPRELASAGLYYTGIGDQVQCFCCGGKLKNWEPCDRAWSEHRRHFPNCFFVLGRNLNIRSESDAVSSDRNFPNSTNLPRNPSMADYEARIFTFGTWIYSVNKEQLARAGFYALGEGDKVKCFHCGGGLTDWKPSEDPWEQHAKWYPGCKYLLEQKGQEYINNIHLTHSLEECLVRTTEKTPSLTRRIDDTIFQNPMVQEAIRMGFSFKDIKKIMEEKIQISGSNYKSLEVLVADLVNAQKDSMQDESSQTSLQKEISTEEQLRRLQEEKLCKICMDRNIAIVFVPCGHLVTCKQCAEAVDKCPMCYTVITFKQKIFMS
Dihydroorotate dehydrogenase (quinone), mitochondrial (Plasmodium falciparum (isolate 3D7)), sequence (Q08210 whole entry, looked up): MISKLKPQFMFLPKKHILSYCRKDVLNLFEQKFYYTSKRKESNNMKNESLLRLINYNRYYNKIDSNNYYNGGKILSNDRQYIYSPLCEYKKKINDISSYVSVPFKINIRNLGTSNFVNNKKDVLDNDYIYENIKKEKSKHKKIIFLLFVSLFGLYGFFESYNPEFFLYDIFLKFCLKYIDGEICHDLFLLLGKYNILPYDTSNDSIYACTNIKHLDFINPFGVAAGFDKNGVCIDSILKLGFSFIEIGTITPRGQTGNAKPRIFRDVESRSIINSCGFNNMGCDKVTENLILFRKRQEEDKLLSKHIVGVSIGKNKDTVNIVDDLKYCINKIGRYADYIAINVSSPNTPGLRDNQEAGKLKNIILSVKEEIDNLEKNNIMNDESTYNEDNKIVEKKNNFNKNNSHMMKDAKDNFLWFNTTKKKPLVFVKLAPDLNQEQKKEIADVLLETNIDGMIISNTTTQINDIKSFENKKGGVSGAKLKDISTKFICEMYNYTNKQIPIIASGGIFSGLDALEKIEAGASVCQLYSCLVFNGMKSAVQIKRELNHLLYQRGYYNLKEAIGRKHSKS
Homeobox protein Hox-A13 (Mus musculus), sequence (Q62424 whole entry, looked up): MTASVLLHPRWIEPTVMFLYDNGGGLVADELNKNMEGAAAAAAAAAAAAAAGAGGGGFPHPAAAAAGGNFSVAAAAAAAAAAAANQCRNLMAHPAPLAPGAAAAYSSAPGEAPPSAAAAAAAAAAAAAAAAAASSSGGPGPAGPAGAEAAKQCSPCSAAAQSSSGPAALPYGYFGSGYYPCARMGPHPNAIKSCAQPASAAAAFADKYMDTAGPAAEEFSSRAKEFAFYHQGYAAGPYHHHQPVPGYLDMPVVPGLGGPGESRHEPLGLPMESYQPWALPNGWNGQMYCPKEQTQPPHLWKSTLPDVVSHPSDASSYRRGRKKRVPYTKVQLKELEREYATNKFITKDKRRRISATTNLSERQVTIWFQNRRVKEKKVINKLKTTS

As for `CC(C)C[C@@H]1NC(=O)[C@H]2C[C@@H](C(=O)NCCCCCC[N+](C)(C)C)[C@@H](c3cccc(OCCO)c3)N2C1=O`, the z-score is 1.15 in [1]; -0.703 (inactive) in test [2]; 0.288 (inactive) in test [3]; -0.819 (inactive) in [5]; -0.215 (inactive) in [6]; 0.481 (inactive) in test [7]. Moreover, the z-score in test [8] was 0.442 (inactive); in [9], 0.571; in [13] it was -0.411; in test [14] it was -5.33 (inactive); in test [15], -0.481 (inactive); in [16], -0.503 (inactive). Moreover, the composite z-score in test [4] is -1.16 (inactive); in [10] it was -0.188; in test [11], 0.506 (inactive); in [12], 0.748.
With `CC(C)CCC[C@@H](C)[C@H]1CC[C@@]2(C)C3=C(CC[C@]12C)[C@@]1(C)CC[C@H](OC(=O)c2ccc(Br)cc2)C(C)(C)C1CC3` (stereo partly drawn), the z-score in [1] is 1.05; in test [2], -0.149 (inactive); in test [3], 0.345 (inactive); in [5] it was 0.0694 (inactive); in test [6], -1.7 (inactive); in test [7], 0.998 (inactive). Besides, the z-score in [8] is 1.07 (inactive); in [9], 0.766; in [13], 0.665; in [14], -0.708 (inactive); in [15] it was 0.0833 (inactive); in test [16], 0.377 (inactive). Moreover, the composite z-score in test [4] was -1.4 (inactive); in [10] it was 0.0223; in [11], -0.349 (inactive); in test [12] it was -0.198.
Turning to `COc1cc(OC)c(C(O)C2C=CC3C(=O)N(c4ccccc4)C(=O)C3N2Nc2ccc(C#N)cc2)cc1Br` (stereo not drawn), the z-score in test [1] was -0.99; in [2], -6.31 (inactive); in test [3], -0.408 (inactive); in test [5], 0.984 (inactive); in test [6], -0.759 (inactive); in [7], -0.628 (inactive). The z-score was -0.0118 (inactive) in test [8]; -0.758 in test [9]; -0.365 in test [13]; -3.36 (inactive) in [14]; -0.002 (inactive) in test [15]; -0.795 (inactive) in test [16]. For the same compound, the composite z-score in test [4] was 1.49 (inactive); in [10], -0.0181; in [11], 3.12 (inactive); in [12], 0.796.
On to `COc1ccc(C#Cc2ccc3c(c2)[C@]2(C(=O)N3)[C@H](C(=O)N3CCc4cc(OC)c(OC)cc4C3)[C@H]3C(=O)O[C@H](c4ccccc4)[C@H](c4ccccc4)N3[C@@H]2c2ccc(O)cc2)cc1`, for which the z-score is -0.235 in test [1]; 0.507 (inactive) in [2]; -0.443 (inactive) in test [3]; 1.45 (inactive) in test [5]; 1.36 (inactive) in [6]; 0.0877 (inactive) in [7]. Also, the z-score in test [8] was 0.307 (inactive); in test [9], -0.482; in [13] it was -1.48; in [14] it was -1.05 (inactive); in test [15], -0.24 (inactive); in test [16] it was -0.218 (inactive). For the same compound, the composite z-score in test [4] is -0.719 (inactive); in [10] it was -0.277; in [11] it was 0.786 (inactive); in [12] it was 0.578.
With `[N-]=[N+]=NCc1ccccc1C[C@@]1(C(N)=O)N=C(c2ccc(OCCCO)cc2)O[C@@H]1c1ccccc1CN=[N+]=[N-]`, the z-score is 0.717 in test [1]; -1.43 (inactive) in test [2]; -0.833 (inactive) in [3]; 0.261 (inactive) in test [5]; 0.835 (inactive) in [6]; 0.178 (inactive) in [7]. For the same compound, the z-score is 0.041 (inactive) in test [8]; 0.0178 in test [9]; -1.91 in test [13]; -1.91 (inactive) in test [14]; -0.228 (inactive) in [15]; -0.347 (inactive) in [16]. Further, the composite z-score in test [4] is -11.6 (active); in test [10] it was 0.0049; in test [11], 0.145 (inactive); in [12], 0.0228.
Regarding `[N-]=[N+]=Nc1ccccc1[C@H]1OC(c2ccc(OCCCO)cc2)=N[C@@]1(CCS(=O)(=O)c1ccccc1)C(=O)N1CCCCC1`, the z-score in [1] is 0.186; in [2], -0.0728 (inactive); in test [3], -1.63 (inactive); in [5] it was 0.715 (inactive); in test [6] it was 0.836 (inactive); in test [7], 0.21 (inactive). For the same compound, the z-score was -0.714 (inactive) in test [8]; -1.64 in test [9]; -2.19 in test [13]; -1.18 (inactive) in test [14]; -0.483 (inactive) in [15]; -0.458 (inactive) in test [16]. Further, the composite z-score is -0.792 (inactive) in [4], -0.0884 in test [10], 0.154 (inactive) in [11] and 0.755 in test [12].
Regarding `C[C@H]1C2=C3C(CC[C@H]4C(OCc5ccc(F)cc5C(F)(F)F)OC[C@](C)([C@@H]34)N(C(=O)OC(C)(C)C)C2)C2COC(=O)OCC21` (stereo partly drawn), the z-score in test [1] is -1.33; in [2], -0.0764 (inactive); in [3] it was -1.43 (inactive); in [5] it was 0.371 (inactive); in test [6], 0.235 (inactive); in [7] it was -0.698 (inactive). For the same compound, the z-score in test [8] is -0.398 (inactive); in test [9] it was -1.18; in test [13], -0.121; in [14], -3.49 (inactive); in test [15] it was 0.671 (inactive); in test [16], 0.439 (inactive). For the same compound, the composite z-score in [4] was -0.047 (inactive); in [10] it was 0.572; in test [11] it was 0.172 (inactive); in test [12], 0.551.
For `CC(CO)N1C(=O)[C@@H]2C3C(=O)OCCC/C=C\[C@H]3OC23C=CCN(Cn2nnc4ccccc42)C(=O)[C@@H]13` (stereo partly drawn), the z-score in [1] was 0.256; in [2] it was -0.159 (inactive); in test [3], 0.595 (inactive); in [5] it was 0.205 (inactive); in test [6], 0.549 (inactive); in [7] it was 0.935 (inactive). The z-score in test [8] is 0.829 (inactive); in [9], 0.605; in [13], 0.357; in test [14], -2.97 (inactive); in test [15] it was -0.235 (inactive); in test [16], 0.103 (inactive). For the same compound, the composite z-score in [4] was -2.72 (inactive); in [10] it was 0.0511; in test [11] it was -0.584 (inactive); in test [12], 0.475.
